Our source for the binding signal values is PMC9911399, “Two distinct binding modes provide the RNA-binding protein RbFox with extraordinary sequence specificity”.

Residue numbers refer to the chain shown, from its start. In all, about 16,000 sequences were measured (“ka relative to ugcaugu”: median about 0.096, highest 2% from about 0.35 on). The list comes from a sample in which the highest values are over-represented; it also holds similar and randomly drawn sequences.

The labels stand for the following.
B1: GAAUACU (DNA:RNA)
RNA: GGGAGACCGGAAUUCAGAUUGUCCGAAUACUUUAAAUCCCGUCGUAGCCACCA
DNA 1: CAATCTGAATTCCGGTCTCCC
DNA 2: TGGTGGCTACGACGGGATT
B2: CCUCACA (DNA:RNA)
RNA: B1 RNA with G25C, A26C, A27U, U28C, U31A
DNA 1: CAATCTGAATTCCGGTCTCCC
DNA 2: TGGTGGCTACGACGGGATT
B3: GUCUUGC (DNA:RNA)
RNA: B1 RNA with A26U, A27C, A29U, C30G, U31C
DNA 1: CAATCTGAATTCCGGTCTCCC
DNA 2: TGGTGGCTACGACGGGATT
B4: GCUUGUC (DNA:RNA)
RNA: B1 RNA with A26C, A27U, A29G, C30U, U31C
DNA 1: CAATCTGAATTCCGGTCTCCC
DNA 2: TGGTGGCTACGACGGGATT
B5: GUCUUGU (DNA:RNA)
RNA: B1 RNA with A26U, A27C, A29U, C30G
DNA 1: CAATCTGAATTCCGGTCTCCC
DNA 2: TGGTGGCTACGACGGGATT
B6: GGCUUGC (DNA:RNA)
RNA: B1 RNA with A26G, A27C, A29U, C30G, U31C
DNA 1: CAATCTGAATTCCGGTCTCCC
DNA 2: TGGTGGCTACGACGGGATT
B7: GUCUUAA (DNA:RNA)
RNA: B1 RNA with A26U, A27C, A29U, C30A, U31A
DNA 1: CAATCTGAATTCCGGTCTCCC
DNA 2: TGGTGGCTACGACGGGATT
B8: GUCGUCU (DNA:RNA)
RNA: B1 RNA with A26U, A27C, U28G, A29U
DNA 1: CAATCTGAATTCCGGTCTCCC
DNA 2: TGGTGGCTACGACGGGATT
B9: GUUUGUC (DNA:RNA)
RNA: B1 RNA with A26U, A27U, A29G, C30U, U31C
DNA 1: CAATCTGAATTCCGGTCTCCC
DNA 2: TGGTGGCTACGACGGGATT
B10: GGAUUGA (DNA:RNA)
RNA: B1 RNA with A26G, A29U, C30G, U31A
DNA 1: CAATCTGAATTCCGGTCTCCC
DNA 2: TGGTGGCTACGACGGGATT
B11: GUCUUGA (DNA:RNA)
RNA: B1 RNA with A26U, A27C, A29U, C30G, U31A
DNA 1: CAATCTGAATTCCGGTCTCCC
DNA 2: TGGTGGCTACGACGGGATT
B12: UCGUGCG (DNA:RNA)
RNA: B1 RNA with G25U, A26C, A27G, A29G, U31G
DNA 1: CAATCTGAATTCCGGTCTCCC
DNA 2: TGGTGGCTACGACGGGATT
B13: UCGCCAG (DNA:RNA)
RNA: GGGAGACCGGAAUUCAGAUUGUCCUCGCCAGUUAAAUCCCGUCGUAGCCACCA
DNA 1: CAATCTGAATTCCGGTCTCCC
DNA 2: TGGTGGCTACGACGGGATT
B14: ACGUCCU (DNA:RNA)
RNA: B1 RNA with G25A, A26C, A27G, A29C
DNA 1: CAATCTGAATTCCGGTCTCCC
DNA 2: TGGTGGCTACGACGGGATT
B15: AACCAGA (DNA:RNA)
RNA: B1 RNA with G25A, A27C, U28C, C30G, U31A
DNA 1: CAATCTGAATTCCGGTCTCCC
DNA 2: TGGTGGCTACGACGGGATT
B16: CAAACUC (DNA:RNA)
RNA: B1 RNA with G25C, U28A, A29C, C30U, U31C
DNA 1: CAATCTGAATTCCGGTCTCCC
DNA 2: TGGTGGCTACGACGGGATT
B17: AGAAGAU (DNA:RNA)
RNA: B1 RNA with G25A, A26G, U28A, A29G, C30A
DNA 1: CAATCTGAATTCCGGTCTCCC
DNA 2: TGGTGGCTACGACGGGATT
B18: UCCCCGG (DNA:RNA)
RNA: B13 RNA with G27C, A30G
DNA 1: CAATCTGAATTCCGGTCTCCC
DNA 2: TGGTGGCTACGACGGGATT
B19: AAAAAGC (DNA:RNA)
RNA: B1 RNA with G25A, U28A, C30G, U31C
DNA 1: CAATCTGAATTCCGGTCTCCC
DNA 2: TGGTGGCTACGACGGGATT
B20: AAAUUGC (DNA:RNA)
RNA: B1 RNA with G25A, A29U, C30G, U31C
DNA 1: CAATCTGAATTCCGGTCTCCC
DNA 2: TGGTGGCTACGACGGGATT
B21: GCGCACG (DNA:RNA)
RNA: B13 RNA with U25G, C29A, A30C
DNA 1: CAATCTGAATTCCGGTCTCCC
DNA 2: TGGTGGCTACGACGGGATT
B22: ACGCACG (DNA:RNA)
RNA: B13 RNA with U25A, C29A, A30C
DNA 1: CAATCTGAATTCCGGTCTCCC
DNA 2: TGGTGGCTACGACGGGATT
B23: GCACGCG (DNA:RNA)
RNA: B1 RNA with A26C, U28C, A29G, U31G
DNA 1: CAATCTGAATTCCGGTCTCCC
DNA 2: TGGTGGCTACGACGGGATT
B24: GCACGAA (DNA:RNA)
RNA: B13 RNA with U25G, G27A, C29G, G31A
DNA 1: CAATCTGAATTCCGGTCTCCC
DNA 2: TGGTGGCTACGACGGGATT
B25: GCACGUC (DNA:RNA)
RNA: B1 RNA with A26C, U28C, A29G, C30U, U31C
DNA 1: CAATCTGAATTCCGGTCTCCC
DNA 2: TGGTGGCTACGACGGGATT
B26: GCACGUA (DNA:RNA)
RNA: B1 RNA with A26C, U28C, A29G, C30U, U31A
DNA 1: CAATCTGAATTCCGGTCTCCC
DNA 2: TGGTGGCTACGACGGGATT
B27: CGCACCG (DNA:RNA)
RNA: B13 RNA with U25C, C26G, G27C, C28A, A30C
DNA 1: CAATCTGAATTCCGGTCTCCC
DNA 2: TGGTGGCTACGACGGGATT
B28: ACGUCCG (DNA:RNA)
RNA: B13 RNA with U25A, C28U, A30C
DNA 1: CAATCTGAATTCCGGTCTCCC
DNA 2: TGGTGGCTACGACGGGATT
B29: GCACGUG (DNA:RNA)
RNA: B13 RNA with U25G, G27A, C29G, A30U
DNA 1: CAATCTGAATTCCGGTCTCCC
DNA 2: TGGTGGCTACGACGGGATT
B30: CCGCACG (DNA:RNA)
RNA: B13 RNA with U25C, C29A, A30C
DNA 1: CAATCTGAATTCCGGTCTCCC
DNA 2: TGGTGGCTACGACGGGATT
B31: GUCCACG (DNA:RNA)
RNA: B1 RNA with A26U, A27C, U28C, U31G
DNA 1: CAATCTGAATTCCGGTCTCCC
DNA 2: TGGTGGCTACGACGGGATT
B32: GCACGAG (DNA:RNA)
RNA: B13 RNA with U25G, G27A, C29G
DNA 1: CAATCTGAATTCCGGTCTCCC
DNA 2: TGGTGGCTACGACGGGATT

The assay has as its target T1, RBFOX1 RRM RbFoxmut (Fox-RRM*) (Homo sapiens, UniProt Q9NWB1 109-208, R118D;E147R;N151S;E152T).
T1 sequence: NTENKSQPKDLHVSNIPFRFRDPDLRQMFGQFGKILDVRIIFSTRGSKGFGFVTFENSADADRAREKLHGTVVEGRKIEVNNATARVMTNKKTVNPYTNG
Kind of assay: EMSA; HiTS-Eq, 1 nM pool, 10 min; buffer printed only for the single-RNA assays: 10 mM Tris pH 7.5, 150 mM NaCl, 3.4 mM EDTA, 0.001% NP-40, 30 C. The following applies: tags: His6 N-terminal (pET28a); label: 5' 32P. The gist of the method: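 Purified wild-type or mutant RbFox RRM at increasing concentrations was equilibrated with 1 nM of 5′-radiolabelled RNA carrying 7 randomized nucleotides for 10 min in 50 µL. Unbound RNA was separated by 8% native PAGE and sequenced. Relative association constants came from read-count changes of each RNA species compared with the control reaction, normalised to the cognate motif.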
(In EMSA bound probe runs differently from free probe, usually more slowly.)
Turning to B1, the binding signal was 0.0832 KA relative to UGCAUGU.

For the molecule B2, the binding signal was 0.108 KA relative to UGCAUGU. Take B3: the binding signal was 0.502 KA relative to UGCAUGU. On to B4, for which the binding signal was 0.248 KA relative to UGCAUGU. For the molecule B5, the binding signal was 0.639 KA relative to UGCAUGU. B6: the binding signal was 0.199 KA relative to UGCAUGU. In the case of B7, the binding signal is 0.0967 KA relative to UGCAUGU.

Regarding B8, the binding signal was 0.0809 KA relative to UGCAUGU. With B9 the figure was 0.305 KA relative to UGCAUGU; with B10, 0.278 KA relative to UGCAUGU; with B11, 0.407 KA relative to UGCAUGU. As for B12, the binding signal is 0.147 KA relative to UGCAUGU. In the case of B13, the binding signal is 0.0961 KA relative to UGCAUGU. With B14 the figure was 0.0891 KA relative to UGCAUGU. Take B15: the binding signal is 0.107 KA relative to UGCAUGU. In the case of B16, the binding signal is 0.0603 KA relative to UGCAUGU. For the molecule B17, the binding signal was 0.0749 KA relative to UGCAUGU. Turning to B18, the binding signal was 0.0768 KA relative to UGCAUGU. In the case of B19, the binding signal is 0.0699 KA relative to UGCAUGU. For the molecule B20, the binding signal was 0.0959 KA relative to UGCAUGU. For B21, the binding signal is 0.397 KA relative to UGCAUGU. The same measure for B22: 0.354 KA relative to UGCAUGU; for B23: 0.184 KA relative to UGCAUGU; for B24: 0.256 KA relative to UGCAUGU. Regarding B25, the binding signal is 0.117 KA relative to UGCAUGU.

For B26, the binding signal is 0.382 KA relative to UGCAUGU.

As for B27, the binding signal was 0.17 KA relative to UGCAUGU.

For B28, the binding signal was 0.121 KA relative to UGCAUGU.

For B29, the binding signal was 0.324 KA relative to UGCAUGU. With B30 the figure was 0.236 KA relative to UGCAUGU; with B31, 0.114 KA relative to UGCAUGU. As for B32, the binding signal is 0.405 KA relative to UGCAUGU.
